# How the values were obtained:
# ETS1 [1] = target: T1, ETS1 (UniProt P14921); assay: ETS1 binding intensity (PBM fluorescence), ETS1 alone (arbitrary fluorescence units); higher = stronger binding; settings: ETS1 concentration 1 nM; RUNX1 concentration 0 nM
# T1 sequence: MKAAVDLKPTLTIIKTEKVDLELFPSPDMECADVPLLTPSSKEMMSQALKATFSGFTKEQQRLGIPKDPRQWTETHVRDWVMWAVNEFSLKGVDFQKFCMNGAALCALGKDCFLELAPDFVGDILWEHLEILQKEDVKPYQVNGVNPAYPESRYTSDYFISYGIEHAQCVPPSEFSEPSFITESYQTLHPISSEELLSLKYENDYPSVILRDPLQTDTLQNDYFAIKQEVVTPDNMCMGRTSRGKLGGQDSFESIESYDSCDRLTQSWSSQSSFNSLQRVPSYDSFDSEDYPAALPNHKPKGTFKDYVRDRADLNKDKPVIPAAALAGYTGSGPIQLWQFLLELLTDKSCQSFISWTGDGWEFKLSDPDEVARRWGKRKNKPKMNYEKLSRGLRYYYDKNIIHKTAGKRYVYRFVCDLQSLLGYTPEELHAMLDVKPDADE
# RUNX1 [2] = target: RUNX1 (UniProt Q01196); assay: RUNX1 binding intensity (PBM fluorescence), RUNX1 alone (arbitrary fluorescence units); higher = stronger binding; settings: RUNX1 concentration 2 nM; ETS1 concentration 0 nM
# Protocol: (§1)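 Cooperative gcPBM on 36-bp genomic probes with neighbouring ETS1 and RUNX1 sites. Recombinant human RUNX1 (2 nM) was incubated alone or with ETS1 (25 nM) and detected with anti-RUNX1 antibody plus Alexa488 secondary. Values are medians over 4 replicate spots; the RUNX1+ETS1 data were normalised to the RUNX1-only data. The probes sit in constant array flanks that are not printed.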
# ETS1 [3] = target: T1, ETS1; assay: ETS1 binding intensity (PBM fluorescence) in presence of RUNX1, normalised to ETS1-only experiment (arbitrary fluorescence units); higher = stronger binding; settings: ETS1 concentration 1 nM; RUNX1 concentration 25 nM
# RUNX1 [4] = target: RUNX1 (UniProt Q01196); assay: RUNX1 binding intensity (PBM fluorescence) in presence of ETS1, normalised to RUNX1-only experiment (arbitrary fluorescence units); higher = stronger binding; settings: RUNX1 concentration 2 nM; ETS1 concentration 25 nM
# Protocol: as §1
# 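Wherever RUNX1 binding intensity (PBM fluorescence) in presence of ETS1, normalised to RUNX1-only experiment is given: Full-length recombinant human ETS1 or RUNX1 bound to double-stranded 36-bp genomic probes on microarrays, detected by protein-specific primary antibody and Alexa488 secondary, spot fluorescence as median of four replicate spots.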
# 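Wherever RUNX1 binding intensity (PBM fluorescence), RUNX1 alone is given: Full-length recombinant human RUNX1 bound to double-stranded 36-bp genomic probes on a high-density microarray, scored as Alexa488 fluorescence per spot via anti-RUNX1 antibody, median of four replicate spots.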
# Chain of RUNX1 (Q01196 whole entry): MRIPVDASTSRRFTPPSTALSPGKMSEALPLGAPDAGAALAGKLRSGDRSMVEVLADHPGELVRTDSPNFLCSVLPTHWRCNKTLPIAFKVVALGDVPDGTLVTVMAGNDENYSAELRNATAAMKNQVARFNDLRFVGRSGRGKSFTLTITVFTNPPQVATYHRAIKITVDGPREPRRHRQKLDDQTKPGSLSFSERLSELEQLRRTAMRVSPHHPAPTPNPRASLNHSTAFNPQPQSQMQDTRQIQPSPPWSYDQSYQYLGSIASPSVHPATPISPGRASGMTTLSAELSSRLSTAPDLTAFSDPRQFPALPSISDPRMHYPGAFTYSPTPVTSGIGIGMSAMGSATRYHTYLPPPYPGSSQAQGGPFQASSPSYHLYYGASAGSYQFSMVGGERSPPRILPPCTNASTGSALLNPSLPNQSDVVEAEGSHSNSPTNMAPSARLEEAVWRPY
Sequence,ETS1 binding intensity (ETS1 [1]),RUNX1 binding intensity (RUNX1 [2]),ETS1 binding intensity (ETS1 [3]),RUNX1 binding intensity (RUNX1 [4])
GGGGCAGCTTCCGGCAGGAGAGCCCGCATTCACGGC,731,1370,751,2360
CCAGAGGGCGGAAGTGGGAGCTGCGACCGCGCTCCC,3670,690,6280,1880
ACAGGAAGAGATATTATATCTCCCTGCGGTTGGTTT,583,904,2430,779
CAGCAGCACCTGCATCCGCTGCGGGAGTCCGAGCCG,515,778,491,1030
GGCACTTCCGGTCCTGACCTGAAGCGGTAACCGTCA,8390,719,8600,1820
GTGCCTCACCGCTTCCGGCGCTGCGGGATGACGTCA,2390,786,4720,7320
CAGAAAGAGGAAATGATGCGAGTCCACACCGCAGGC,788,703,2610,1170
GCTAAGAGCAGGAAATGATCTGGGAACCACCATCAC,2690,719,3070,918
GAGCCACCGGAAACGGAGCTGCGGCCGCGCCCCGCC,5340,747,7820,1650
TCCGGAAGTCGGAGGAACACCCCAGCCGCCGCAGCC,1840,751,2010,988
TCAAGAAAACAGGAAACTCTCAAAACCAAGTTCTGA,1430,773,1830,931
TTTACAGGAAATATCCAGAACAGGTAAACCCACAGA,778,796,1630,926
AGGCTGTGGCGGAAGTGGTCGCGTTACCGCTTGTTT,6340,712,12100,3760
GGCCCCTGCTTCCGGGTGTGACGCGAACCGCGGGCA,616,687,1050,1400
AACTGTCTCTACCCAGGAAGTGGTTTTATTTAAAAG,5160,1020,14900,2190
TAAGTGCAGGAAACGGCTGTGTGGGTGTCAGTGATT,1350,689,1310,906
TTCTGTAGCTTAGGATGTGGGTTTCTTTGTTTCTGA,452,926,1020,1030
TCTGTGAAAAAGGATGTGCGGTTATGGAGGAGAACT,970,1210,3460,1930
CATGGGACCCGGAAGTGTGTGGTAAAGCGCCGGGGC,3590,896,9470,2350
CAGCACGCAGGAAGCACATGTGGTGGGGCTCTTCCA,674,742,759,1030

Sequence,ETS1 binding intensity (ETS1 [1]),RUNX1 binding intensity (RUNX1 [2]),ETS1 binding intensity (ETS1 [3]),RUNX1 binding intensity (RUNX1 [4])
GCCCAGGGAAGCACTTCCTGCGGGGCGCGGTGCAGC,1030,744,1270,1500
TGCTTAGCAGGAAGTTAGTCTGCCTGTGGTAGCTCC,2770,734,3470,1020
AGTTTCTTCTTTCCGGTGGGTTTGTGGTCTTGCTGA,1160,1390,2990,2770
GGATGACATCCGGCACCAACTTAACCACTAATCTCA,615,947,1690,2410
GACCTGGGCAGGAAGAGCGGCATGTGGGGCCCCCTG,875,714,795,874
TGTCATCCCGGAAACTGATAACAAGACCGCGAGTCA,1910,807,2530,1450
ATGTTTGGGGCCGGAAGTGGGTTGGAGGTGTGGCGG,24700,706,23800,2830
AGGCAGCACAGGAAGTTATAACCACATGTACACTTG,3790,781,11900,1960
ACGGGGAAGAACGGAAGTGGTTTCCATGATGGTCTG,6420,831,9080,4470
AAACTACACCTCAGAGGATGTGGTTCCTTCTCTCAT,1130,854,1730,946
ACAGGAAATGACATCAGAATCTCCAAACCACAACCA,1030,1390,5020,2110
GTTCTCCACATCCTGTTCCGTAGCTGTGGTGCACCG,1600,3060,1780,8880
TCCAGGCATTTCCCCCATGTTGGCTCACCGCACTAT,416,1260,594,1290
ATCTTGGCCCATATCCTGTGGTGTTCTGCTAGAGGT,768,791,843,1290
ACATTCTTCCGGTTGGACCTCCGCGGTCAGCGCTGT,871,1110,1710,3220
TCAGCTGACACAGGAAGTGGTAAAGCTATTATCTGT,9480,735,16400,2730
CTGTTTCCTGCCTTTGCTGTCTGTGACCGCATCAGT,478,1310,1490,2840
GACCCGGCCCGCCCCTTCCGGCCGCAGCGCGGGGCA,704,952,817,1490
CCCGGGGGCAGGAAATGTCGCCTTACCCACAGCCTT,2470,873,5930,1210
TGCGCCGCGGAACCCGGAAGTGGTCACGGAGCTCGG,10600,766,23400,3970
